What all share (assay): NCI-60 one-dose screen, 48 h (100 = growth as untreated, 0 = no growth, -100 = all killed)
What all share (conditions): 10 µM unless noted

The test system of assay [1] is SR leukemia.
The subject of assay [2] is RPMI-8226 leukemia.
The test system of assay [3] is OVCAR-8 ovarian.
Assay [4] deals with OVCAR-5 ovarian.
For assay [5], the system named is OVCAR-4 ovarian.
Assay [6] has as its system SK-OV-3 ovarian.
In assay [7] the test system is IGROV1 ovarian.
The test system of assay [8] is OVCAR-3 ovarian.
The subject of assay [9] is HS 578T breast.
In assay [10] the test system is NCI/ADR-RES ovarian.
Assay [11] has as its system T-47D breast.
Assay [12] concerns BT-549 breast.
The test system of assay [13] is MDA-MB-435 melanoma.
The test system of assay [14] is SW-620 colon.
In assay [15] the test system is MCF7 breast.
In assay [16] the test system is HCT-116 colon.
Assay [17] concerns HCC-2998 colon.
Assay [18] concerns KM12 colon.

SMILES strings stand for the structures. The panel holds about 83,000 compounds, 20% with a hit somewhere; the sample as a whole holds those more often.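 Step 1: grow cells in 96-well plates. Step 2: add test compound at a single concentration. Step 3: incubate 48 h. Step 4: record percent growth.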 Unmarked numbers belong to inactive results. The source made the active and inactive calls. How the source made its calls: active means growth percent below 10; inactive means the rest.

Drawing on PubChem BioAssay (NCI), this text covers growth for nine compounds.

As to `COC(=O)[C@H]1CCCN1C[C@@H](O)CN1C(=O)/C(=C\c2cc(OC)c(OC)c(OC)c2)c2ccccc21`, the growth in [1] was 78%; in [2], 91.4%; in assay [3], 92.1%; in [4], 123%; in assay [5], 90.6%; in assay [6] it was 108%. In addition, the growth is 102% in assay [7]; 105% in assay [8]; 99.6% in assay [9]; 102% in assay [10]; 86.7% in assay [11]; 111% in [12]. Moreover, the growth in assay [13] was 96.5%; in [14], 95.7%; in assay [15], 70.5%; in [16], 92.8%; in assay [17] it was 102%; in assay [18] it was 98.9%.

Turning to `COc1ccc(OC)c(-c2c(C#N)c(-c3cccs3)nc3c2c(-c2ccccc2)nn3-c2ccccc2)c1`, the growth in assay [1] is 106%; in [2] it was 106%; in assay [3] it was 101%; in [4], 103%; in assay [5] it was 111%; in [6], 93.2%. For the same compound, the growth in assay [7] is 99.2%; in assay [8], 114%; in [9] it was 87.7%; in assay [10], 107%; in assay [11] it was 94.3%; in assay [12], 121%. Besides, the growth in [13] is 104%; in assay [14] it was 93.9%; in [15] it was 98.6%; in assay [16] it was 91.7%; in assay [17], 110%; in [18] it was 105%.

Turning to `COc1cc(-c2nc3cc(Cl)c(Cl)cc3[nH]2)ccc1OCC(=O)N=Nc1c(O)[nH]c2ccc([N+](=O)[O-])cc12`, the growth is 23.9% in assay [1]; 101% in assay [2]; 69.3% in assay [3]; 105% in assay [4]; 71.7% in assay [5]; 77% in [6]. The growth is 87.1% in [7]; 36.1% in assay [8]; 68.2% in assay [9]; 109% in assay [10]; 66.6% in [11]; 98.8% in [12]. Further, the growth in assay [13] is 81.9%; in assay [14], 82.7%; in [15], 74%; in [16] it was 42.6%; in assay [17], 71.8%; in assay [18], 103%.

Regarding `CC(C)=NNc1ccccn1`, the growth in assay [1] is 32%; in [2], 70.3%; in assay [3] it was 29%; in assay [4], 54.4%; in [5] it was 12%; in assay [6], 26.2%. The growth was 63.2% in assay [7]; 18.8% in assay [8]; 79.5% in [9]; 33.5% in assay [10]; 15.4% in assay [11]; 62.5% in [12]. Also, the growth was 55.2% in [13]; 26.2% in [14]; 18% in assay [15]; 23.6% in assay [16]; 48.1% in assay [17]; 38.2% in [18].

For the compound `N=C(N)c1ccc(-c2ccc(-c3cc(Cl)cc(Cl)c3)o2)o1`, the growth in assay [1] was -50% (active); in assay [2], -33.6% (active); in [3], -41.7% (active); in assay [4], -72.2% (active); in assay [5], -76.3% (active); in assay [6], -59% (active). Besides, the growth in assay [7] is -52.5% (active); in assay [8] it was -87.9% (active); in assay [9], 64.8%; in assay [10], -38.5% (active); in [11], -58.3% (active); in [12] it was 88.8%. In addition, the growth was -92.8% (active) in assay [13]; -87.4% (active) in [14]; -77.6% (active) in [15]; -69.4% (active) in [16]; -77.8% (active) in assay [17]; -78.9% (active) in assay [18].

Consider `N#Cc1nn(-c2cc(=O)[nH]c3ccc(Cl)cc23)c(N)c1C#N`, for which the growth in [1] was 0.706% (active); in assay [2], -24.6% (active); in [3], 95.8%; in [4], 105%; in [5], 91.5%; in [6] it was 74.6%. Besides, the growth in assay [7] is 102%; in [8], 108%; in [9], 103%; in assay [10], 98.5%; in assay [11], 67.2%; in [12], 87.9%. Besides, the growth in assay [13] is 125%; in [14], 91.1%; in assay [15], 100%; in assay [16], 84.4%; in [17], 92.7%; in assay [18], 106%.

`C#CCOc1cccc(Nc2ncnc3ccc(NC(=O)CCl)cc23)c1`: the growth in [1] is -42.1% (active); in assay [2] it was -50.9% (active); in assay [3], -4.18% (active); in assay [4], -70.1% (active); in [5] it was -33.9% (active); in assay [6], 20.1%. Also, the growth is -57.2% (active) in [7]; -74.8% (active) in [8]; 24.5% in assay [9]; -1.49% (active) in assay [10]; -39.1% (active) in assay [11]; -68.9% (active) in assay [12]. Further, the growth in assay [13] is -2.66% (active); in [14] it was -27.1% (active); in [15] it was -20.1% (active); in [16], -51.3% (active); in assay [17] it was -61.9% (active); in assay [18] it was -51.4% (active).

Consider `O=c1oc2ccccc2cc1C1=NN=C(SCc2ccccc2)SC1`, for which the growth in assay [1] is 89.4%; in [2] it was 98.7%; in [3] it was 101%; in assay [4] it was 105%; in assay [5], 88.9%; in assay [6], 97.8%. For the same compound, the growth was 101% in [7]; 103% in [8]; 103% in assay [9]; 105% in assay [10]; 85.5% in assay [11]; 102% in assay [12]. Moreover, the growth in [13] is 107%; in assay [14], 106%; in [15], 94.3%; in assay [16] it was 99.1%; in assay [17], 109%; in [18], 99.7%.

`CCOC(=O)c1ccc2[nH]c(O)c(C(=Nc3ccc(N(C)C(=O)CN4CCN(C)CC4)cc3)c3ccccc3)c2c1`: the growth was -20.7% (active) in assay [1]; -28.2% (active) in [2]; -11.9% (active) in assay [3]; -14% (active) in assay [4]; -71.1% (active) in assay [5]; -20.3% (active) in assay [6]. Further, the growth was -33.6% (active) in assay [7]; -76.5% (active) in assay [8]; -5.29% (active) in assay [9]; 53.1% in assay [10]; 21.6% in assay [11]; -75.9% (active) in [12]. Further, the growth in assay [13] was -42% (active); in assay [14], -34.4% (active); in assay [15], -63.9% (active); in assay [16], -38.8% (active); in assay [17], -55.2% (active); in assay [18], -33.4% (active).
